Consider 18 compounds from the supplement of paper PMC13380429.

For the assay, the system named is Vero E6 infected with SARS-CoV-2. Description: inhibition of SARS-CoV-2 cytopathic effect; higher = more antiviral protection, active = above 15. The settings on record: 48 h.

A number with no mark means an inactive call.

Consider `CC1Sc2c(C(=O)O)c(=O)c3cc(F)c(N4CCNCC4)cc3n21` (stereo not given) [ulifloxacin], for which the “inhibition of SARS-CoV-2 cytopathic effect” value (“inhibition” below) is -1.7% (1 nM); -1.36% (8.33 nM); -3.62% (100 nM); 1.61% (833.33 nM); -0.79% (10000 nM).

As for `Cc1cc(-c2cc(OC(=O)c3ccccc3)ccc2Cl)cc2nnc(Nc3ccc(OCCN4CCCC4)cc3)nc12`, the “inhibition” value is -2.62% (1 nM); 2.55% (8.33 nM); 2.44% (100 nM); 1.14% (833.33 nM); 2.17% (10000 nM).

As for `C=C1C(=O)O[C@@H]2/C=C(\C)CC/C=C(\C)CC[C@@H]12` [costunolide], the “inhibition” value (1 nM) was -0.97%; the “inhibition” value (8.33 nM) is -0.24%; the “inhibition” value (100 nM) was -0.99%; the “inhibition” value (833.33 nM) was 2.87%; the “inhibition” value (10000 nM) is 19.3% (active).

Turning to `Cn1c(=O)c2c(ncn2CC(=O)O)n(C)c1=O` [acefylline], the “inhibition” value is -0.43% (1 nM); 3.14% (8.33 nM); 12.4% (100 nM); 0.66% (833.33 nM); 0.73% (10000 nM).

As for `C=CCN1C[C@H](C(=O)N(CCCN(C)C)C(=O)NCC)C[C@@H]2c3cccc4[nH]cc(c34)C[C@H]21` [cabergoline], the “inhibition” value by setting is: (1 nM) -19%; (8.33 nM) -12.2%; (100 nM) -10%; (833.33 nM) -8.73%; (10000 nM) -14.1%.

Turning to `CCN1CCN(C(=O)N[C@@H](C(=O)N[C@@H]2C(=O)N3[C@@H]2SC(C)(C)[C@@H]3C(=O)O)c2ccccc2)C(=O)C1=O` [piperacillin], the “inhibition” value by setting is: (1 nM) -0.76%; (8.33 nM) 0.86%; (100 nM) -1.44%; (833.33 nM) -0.01%; (10000 nM) 0.01%.

With `Cc1cc(-c2ccccc2)nnc1NCCN1CCOCC1` [minaprine], the “inhibition” value (1 nM) was 0.27%; the “inhibition” value (8.33 nM) was 0.75%; the “inhibition” value (100 nM) is -0.02%; the “inhibition” value (833.33 nM) is 1.16%; the “inhibition” value (10000 nM) is 1.01%.

As to `CCOP(=S)(OCC)Oc1cc(C)nc(C(C)C)n1` [dimpylate], the “inhibition” value (1 nM) is 1.47%; the “inhibition” value (8.33 nM) is -0.54%; the “inhibition” value (100 nM) was 2.07%; the “inhibition” value (833.33 nM) was 1.11%; the “inhibition” value (10000 nM) is -3.47%.

Regarding `COc1cnc(NS(=O)(=O)c2ccc(N)cc2)nc1` [sulfameter], the “inhibition” value (1 nM) is -0.38%; the “inhibition” value (8.33 nM) is 1.1%; the “inhibition” value (100 nM) was 0.11%; the “inhibition” value (833.33 nM) is 0.46%; the “inhibition” value (10000 nM) is 2.89%.

As for `CC1C(=O)OC2C(O)C34C5CC(C(C)(C)C)C36C(OC(=O)C6O)OC4(C(=O)O5)C12O` (stereo not given) [ginkgolide-B], the “inhibition” value was 1.36% (1 nM); 0.56% (8.33 nM); -1.98% (100 nM); 2.69% (833.33 nM); 0.1% (10000 nM).

As to `Cc1nc2ccccn2c(=O)c1CCN1CCC(C(=O)c2ccc(F)cc2)CC1` [pirenperone], the “inhibition” value is 1.65% (1 nM); 1.73% (8.33 nM); -0.8% (100 nM); 1.4% (833.33 nM); 0.69% (10000 nM).

Regarding `CCOc1cc(C(=O)Nc2ccc(Cl)c(-c3nc4ccccc4[nH]3)c2)cc(OCC)c1OCC`, the “inhibition” value is 2.95% (1 nM); 2.03% (8.33 nM); 0.45% (100 nM); -3.49% (833.33 nM); 4.29% (10000 nM).

`CN(CCc1ccc(Cl)c(Cl)c1)CCN1CCCC1`: the “inhibition” value is, setting by setting: (1 nM) -1.5%; (8.33 nM) -0.54%; (100 nM) 2%; (833.33 nM) 3.84%; (10000 nM) -1.25%.

Turning to `O=C(Nc1nc2cccc(-c3ccc(CN4CCS(=O)(=O)CC4)cc3)n2n1)C1CC1` [filgotinib], the “inhibition” value runs as follows: (1 nM) -1.13%; (8.33 nM) -1.84%; (100 nM) 4.15%; (833.33 nM) 3.84%; (10000 nM) -1.27%.

For the compound `COc1ccc2nc3ccc(Cl)cc3c(SCCCN)c2c1`, the “inhibition” value is 0.89% (1 nM); 1% (8.33 nM); 0.27% (100 nM); 0.79% (833.33 nM); 2.63% (10000 nM).

As to `O=C(NC[C@H]1CN(c2ccc(N3CCOCC3=O)cc2)C(=O)O1)c1ccc(Cl)s1` [Rivaroxaban (Xarelto)], the “inhibition” value is 1.99% (1 nM); 1.35% (8.33 nM); 3.46% (100 nM); 1.51% (833.33 nM); 3.09% (10000 nM).

Turning to `CN(C)c1ccc2c(c1)Sc1cc(N(C)C)ccc1N2` [leucomethylene-blue], the “inhibition” value reads like this: (1 nM) 2.22%; (8.33 nM) 0.11%; (100 nM) 0.26%; (833.33 nM) 0.69%; (10000 nM) -7.13%.

As for `CC1(C)[C@@H]2C[C@@H](O)[C@@](C)(O)[C@H]1C2` [2,3-cis/exo-pinanediol], the “inhibition” value by setting is: (1 nM) -0.96%; (8.33 nM) 1.89%; (100 nM) 2.23%; (833.33 nM) -0.64%; (10000 nM) 2.13%.
